Experimental data published in PubChem BioAssay (NCI).
The panel holds about 79,000 compounds, 15% with a hit somewhere; the sample as a whole holds those more often. Active and inactive are the calls of the source. Cut-off read from the data, not from the text of the source: active = growth inhibition above about 70%; inactive = the rest.

Experiments:
[1] = NCI Yeast Anticancer Drug Screen. Data for the rad52 strain (AID 147);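 note: 0% = growth of vehicle-treated control cultures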; settings: S. cerevisiae rad52 mutant growth inhibition, hits give high values
Summary of the method: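 Vehicle-treated cultures served as the reference for growth inhibition of compound-exposed yeast bearing a DNA repair mutation.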

[2] = NCI Yeast Anticancer Drug Screen. Data for the wt1 strain (AID 149);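 note: 0% = growth of vehicle-treated wt1 cultures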; settings: S. cerevisiae wt1 strain (SPY 50644) growth inhibition, hits give high values
Summary of the method: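 wt1 strain grown with compound or vehicle; inhibition taken from the growth difference.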

[3] = NCI Yeast Anticancer Drug Screen. Data for the rad50EPP+ strain (AID 151);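 note: 0% = growth of vehicle-treated control cultures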; settings: S. cerevisiae rad50 mutant strain, hits give high values
Summary of the method: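 In this screen, rad50EPP+ yeast were exposed to compounds. Growth inhibition was scored against vehicle-treated controls.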

[4] = NCI Yeast Anticancer Drug Screen. Data for the mgt1 strain (AID 153); settings: S. cerevisiae mgt1 mutant growth inhibition, hits give high values
Summary of the method: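 mgt1 strain exposed; growth vs vehicle control recorded as inhibition.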

[5] = NCI Yeast Anticancer Drug Screen. Data for the rad50 strain (AID 155);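 note: 0% = growth of vehicle-only cultures of the same strain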; settings: S. cerevisiae rad50 strain growth inhibition, hits give high values
Summary of the method: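 DNA repair mutant yeast, compound exposure, growth read-out; inhibition is taken relative to vehicle.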

[6] = NCI Yeast Anticancer Drug Screen. Data for the mec2-1 strain (AID 157); settings: S. cerevisiae mec2-1 strain, hits give high values
Summary of the method: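 Vehicle-treated cultures served as reference for growth inhibition of compound-exposed mec2-1 yeast.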

[7] = NCI Yeast Anticancer Drug Screen. Data for the rad14 strain (AID 159);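 note: 0% = growth of vehicle-treated control cultures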; settings: S. cerevisiae rad14 strain growth inhibition, hits give high values
Summary of the method: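 DNA repair-defective yeast, compound-exposed; % growth inhibition derived by comparison with vehicle-treated controls.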

[8] = NCI Yeast Anticancer Drug Screen. Data for the sgs1 mgt1 strain (AID 161);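 note: 0% = growth of cultures given vehicle only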; settings: S. cerevisiae sgs1 mgt1 strain, hits give high values
Summary of the method: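 Test agents were incubated with a DNA-repair-mutant yeast strain. Growth was then read and compared against vehicle-treated controls.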

[9] = NCI Yeast Anticancer Drug Screen. Data for the CLN2oe strain (AID 163);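 note: 0% = growth of vehicle-only control cultures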; settings: S. cerevisiae CLN2oe strain, hits give high values
Summary of the method: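 Inhibition relative to vehicle-treated yeast is reported. Cells: strain with genetic alteration in cell-cycle control, grown with compound.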

[10] = NCI Yeast Anticancer Drug Screen. Data for the cln2 rad14 strain (AID 165);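 note: 0% = growth equal to vehicle treated cultures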; settings: S. cerevisiae cln2 rad14 strain, hits give high values
Summary of the method: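 Each compound was tested on cln2 rad14 yeast. Inhibition of growth was calculated against vehicle-exposed controls.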

[11] = NCI Yeast Anticancer Drug Screen. Data for the bub3 strain (AID 167); settings: S. cerevisiae bub3 mutant strain, hits give high values
Summary of the method: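 In this screen, a yeast mutant lacking normal mitotic checkpoint function is challenged with compound. Relative growth versus vehicle gives the inhibition value.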

[12] = NCI Yeast Anticancer Drug Screen. Data for the wt2 strain (AID 169);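 note: 0% = growth of vehicle-treated yeast cultures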; settings: S. cerevisiae wt2 strain growth inhibition, hits give high values
Summary of the method: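 Inhibition of yeast growth was determined after compound treatment, normalised to controls receiving only vehicle.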

[13] = NCI Yeast Anticancer Drug Screen. Data for the mlh1 strain (AID 171);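 note: 0% = growth of vehicle-treated control cultures of the same strain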; settings: S. cerevisiae mlh1 strain growth inhibition, hits give high values
Summary of the method: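 Vehicle-normalised growth inhibition of a repair- or checkpoint-altered yeast strain following compound treatment.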

[14] = NCI Yeast Anticancer Drug Screen. Data for the sgs1 strain (AID 173);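 note: 0% = growth of vehicle-only control cultures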; settings: S. cerevisiae sgs1 mutant, hits give high values
Summary of the method: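 Screen format: yeast with repair or checkpoint alterations, compound exposure, growth read relative to vehicle.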

[15] = NCI Yeast Anticancer Drug Screen. Data for the mlh1 rad18 strain (AID 175); settings: S. cerevisiae mlh1 rad18 strain growth inhibition, hits give high values
Summary of the method: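 Vehicle-treated cultures served as the reference for growth inhibition in a yeast strain carrying DNA damage repair alterations exposed to each compound.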

[16] = NCI Yeast Anticancer Drug Screen. Data for the rad18 strain (AID 177); settings: S. cerevisiae rad18 mutant growth inhibition, hits give high values
Summary of the method: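 Test articles were incubated with altered yeast defective in DNA damage repair. Results are given as inhibition of growth versus vehicle.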

[17] = at 5.0 µM (retest, dose inferred, filed as 0.5)
[18] = at 50.0 µM (retest, dose inferred, filed as 5.0)

Measured: growth inhibition

NCCc1ccc(OCc2ccccc2)c(OCc2ccccc2)c1
active: [1]; at 33.0 µM 72% | [1]; at 100.0 µM 92% | [2]; at 33.0 µM 74% | [2]; at 100.0 µM 97% | [3]; at 100.0 µM 83% | [4]; at 33.0 µM 97% | [4]; at 100.0 µM 98% | [5]; at 33.0 µM 90% | [5]; [18] 90% | [5]; at 50.0 µM 91.7% | [5]; at 100.0 µM 96% | [6]; at 33.0 µM 92% | [6]; [18] 96% | [6]; at 50.0 µM 91.5% | [6]; at 100.0 µM 98% | [7]; at 33.0 µM 94% | [7]; at 100.0 µM 97% | [8]; [18] 97% | [9]; at 100.0 µM 97% | [10]; [18] 82% | [11]; at 33.0 µM 87% | [11]; [18] 92% | [11]; at 100.0 µM 96% | [12]; at 33.0 µM 95% | [12]; at 100.0 µM 97% | [13]; at 33.0 µM 95% | [13]; at 100.0 µM 96% | [14]; at 33.0 µM 95% | [14]; at 100.0 µM 96% | [15]; [18] 96% | [15]; at 50.0 µM 90.2% | [16]; at 33.0 µM 91% | [16]; at 100.0 µM 94%
inactive: [1]; at 1.2 µM -8% | [1]; at 3.7 µM -5% | [1]; at 11.0 µM -6% | [2]; at 1.2 µM 0% | [2]; at 3.7 µM -6% | [2]; at 11.0 µM -28% | [3]; at 1.2 µM -15% | [3]; at 3.7 µM -9% | [3]; at 11.0 µM -19% | [3]; at 33.0 µM 11% | [4]; at 1.2 µM 2% | [4]; at 3.7 µM 13% | [4]; at 11.0 µM 56% | [5]; at 1.2 µM 16% | [5]; at 3.7 µM 17% | [5]; [17] 43% | [5]; at 11.0 µM 35% | [6]; at 1.2 µM 0% | [6]; at 3.7 µM 3% | [6]; [17] 35% | [6]; at 11.0 µM 8% | [7]; at 1.2 µM -27% | [7]; at 3.7 µM -21% | [7]; at 11.0 µM -3% | [8]; [17] -16% | [9]; at 1.2 µM -1% | [9]; at 3.7 µM 3% | [9]; at 11.0 µM -5% | [9]; at 33.0 µM 41% | [10]; [17] 36% | [11]; at 1.2 µM 12% | [11]; at 3.7 µM 20% | [11]; [17] -17% | [11]; at 11.0 µM 35% | [12]; at 1.2 µM -15% | [12]; at 3.7 µM -12% | [12]; at 11.0 µM 37% | [13]; at 1.2 µM -38% | [13]; at 3.7 µM -12% | [13]; at 11.0 µM 43% | [14]; at 1.2 µM -8% | [14]; at 3.7 µM -5% | [14]; at 11.0 µM 51% | [15]; [17] 24% | [16]; at 1.2 µM 2% | [16]; at 3.7 µM 15% | [16]; at 11.0 µM 45%
